# Test results as given in PubChem BioAssay (NCI).
# Where “and” joins values, the source holds several entries; their conditions need not be identical. Identical values can stand only once. Compounds without any hit were thinned out: in the full panel of roughly 79,000, 15% have a hit. A structure can be active in one record and inactive in another. Calls of active or inactive are those of the source. No stated cut-off is given here; in the data, active means growth inhibition above about 70%; inactive means the rest.
# Key:
# [1] = NCI Yeast Anticancer Drug Screen. Data for the CLN2oe strain (AID 163);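 further: 0% = growth of vehicle-only control cultures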; conditions: S. cerevisiae CLN2oe strain, stronger effect = higher value
# How it was run: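 Here, growth inhibition in a cell-cycle-altered yeast strain after compound exposure was quantified against vehicle control growth.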
# [2] = NCI Yeast Anticancer Drug Screen. Data for the bub3 strain (AID 167); conditions: S. cerevisiae bub3 mutant strain, stronger effect = higher value
# How it was run: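 Inhibition values come from growth of compound-treated mutant yeast normalised to vehicle-treated controls.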
# [3] = NCI Yeast Anticancer Drug Screen. Data for the wt2 strain (AID 169);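 further: 0% = growth of vehicle-treated yeast cultures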; conditions: S. cerevisiae wt2 strain growth inhibition, stronger effect = higher value
# How it was run: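 Genetically defined yeast strains from a DNA-repair/cell-cycle panel were used. Compound-exposed yeast growth was measured, and the inhibition was calculated relative to vehicle treatment.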
# [4] = NCI Yeast Anticancer Drug Screen. Data for the mlh1 strain (AID 171);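 further: 0% = growth of vehicle-treated control cultures of the same strain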; conditions: S. cerevisiae mlh1 strain growth inhibition, stronger effect = higher value
# How it was run: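 Here the genetically defined yeast mutant is grown with each compound, and the extent to which its growth falls below that of vehicle-exposed cells is reported.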
# [5] = NCI Yeast Anticancer Drug Screen. Data for the sgs1 strain (AID 173);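 further: 0% = growth of vehicle-only control cultures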; conditions: S. cerevisiae sgs1 mutant, stronger effect = higher value
# How it was run: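 Relative growth inhibition, referenced to vehicle, was determined in a yeast strain with a defined alteration affecting DNA damage repair or cell cycle control after compound exposure.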
# [6] = NCI Yeast Anticancer Drug Screen. Data for the mlh1 rad18 strain (AID 175); conditions: S. cerevisiae mlh1 rad18 strain growth inhibition, stronger effect = higher value
# How it was run: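 In this whole-cell yeast screen, a strain with altered DNA damage repair is challenged with compound, and its growth is measured against matched vehicle-treated controls.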
# [7] = NCI Yeast Anticancer Drug Screen. Data for the rad18 strain (AID 177); conditions: S. cerevisiae rad18 mutant growth inhibition, stronger effect = higher value
# How it was run: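 Screen uses a yeast strain with a defined lesion in DNA damage repair; compound effect is read as loss of growth compared to untreated vehicle cultures.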
# [8] = NCI Yeast Anticancer Drug Screen. Data for the rad50 strain (AID 155);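 further: 0% = growth of vehicle-only cultures of the same strain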; conditions: S. cerevisiae rad50 strain growth inhibition, stronger effect = higher value
# How it was run: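 A DNA repair-deficient yeast mutant serves as the test organism; compound-induced growth inhibition is calculated against vehicle-treated cells.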
# [9] = NCI Yeast Anticancer Drug Screen. Data for the mec2-1 strain (AID 157); conditions: S. cerevisiae mec2-1 strain, stronger effect = higher value
# How it was run: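 Test agents were screened against the mec2-1 yeast strain, with defined DNA repair or cell cycle alteration. Growth was scored as inhibition against vehicle-only controls.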
# [10] = NCI Yeast Anticancer Drug Screen. Data for the sgs1 mgt1 strain (AID 161);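 further: 0% = growth of cultures given vehicle only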; conditions: S. cerevisiae sgs1 mgt1 strain, stronger effect = higher value
# How it was run: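 Mutant yeast exposed to compound; growth scored against vehicle-only wells.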
# [11] = NCI Yeast Anticancer Drug Screen. Data for the cln2 rad14 strain (AID 165);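 further: 0% = growth equal to vehicle treated cultures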; conditions: S. cerevisiae cln2 rad14 strain, stronger effect = higher value
# How it was run: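 Growth of compound-exposed yeast (cln2 rad14 genotype) measured and expressed as inhibition relative to vehicle.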
# [12] = NCI Yeast Anticancer Drug Screen. Data for the rad50EPP+ strain (AID 151);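 further: 0% = growth of vehicle-treated control cultures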; conditions: S. cerevisiae rad50 mutant strain, stronger effect = higher value
# How it was run: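 One strain with a rad50 alteration (rad50EPP+) was compound-treated, its growth then compared to that of vehicle controls.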
# [13] = NCI Yeast Anticancer Drug Screen. Data for the mgt1 strain (AID 153); conditions: S. cerevisiae mgt1 mutant growth inhibition, stronger effect = higher value
# How it was run: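 After exposure of the mgt1 yeast mutant to compound, growth was measured and reported as inhibition compared with vehicle controls.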
# [14] = NCI Yeast Anticancer Drug Screen. Data for the rad14 strain (AID 159);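 further: 0% = growth of vehicle-treated control cultures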; conditions: S. cerevisiae rad14 strain growth inhibition, stronger effect = higher value
# How it was run: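 Vehicle-treated cultures served as the baseline for growth inhibition of a DNA repair-mutant yeast strain exposed to each compound.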
# [15] = at 5.0 µM (retest, dose inferred, filed as 0.5)
# [16] = at 50.0 µM (retest, dose inferred, filed as 5.0)
smiles,measurement,setting,value
CC(C)(C)[Si](C)(C)OCC1OC(n2cnc3c(N)ncnc32)C2OC(=S)OC12 (stereo not drawn),growth inhibition,[1]; at 3.7 µM,-3% (inactive)
same,growth inhibition,[1]; at 11.0 µM,-1% (inactive)
same,growth inhibition,[1]; at 33.0 µM,-2% (inactive)
same,growth inhibition,[1]; at 100.0 µM,9% (inactive)
same,growth inhibition,[2]; at 1.2 µM,0% (inactive)
same,growth inhibition,[2]; at 3.7 µM,2% (inactive)
same,growth inhibition,[2]; [15],-42% (inactive)
same,growth inhibition,[2]; at 11.0 µM,3% (inactive)
same,growth inhibition,[2]; at 33.0 µM,3% (inactive)
same,growth inhibition,[2]; [16],3% (inactive)
same,growth inhibition,[2]; at 50.0 µM,48.4% (inactive)
same,growth inhibition,[2]; at 100.0 µM,10% (inactive)
same,growth inhibition,[3]; at 1.2 µM,-1% (inactive)
same,growth inhibition,[3]; at 3.7 µM,9% (inactive)
same,growth inhibition,[3]; at 11.0 µM,1% (inactive)
same,growth inhibition,[3]; at 33.0 µM,2% (inactive)
same,growth inhibition,[3]; at 100.0 µM,36% (inactive)
same,growth inhibition,[4]; at 1.2 µM,-1% (inactive)
same,growth inhibition,[4]; at 3.7 µM,-2% (inactive)
same,growth inhibition,[4]; at 11.0 µM,-3% (inactive)
same,growth inhibition,[4]; at 33.0 µM,0% (inactive)
same,growth inhibition,[4]; at 100.0 µM,37% (inactive)
same,growth inhibition,[5]; at 1.2 µM,-1% (inactive)
same,growth inhibition,[5]; at 3.7 µM,2% (inactive)
same,growth inhibition,[5]; at 11.0 µM,4% (inactive)
same,growth inhibition,[5]; at 33.0 µM,14% (inactive)
same,growth inhibition,[5]; at 100.0 µM,80% (active)
same,growth inhibition,[6]; [15],7% (inactive)
same,growth inhibition,[6]; [16],22% (inactive)
same,growth inhibition,[6]; at 50.0 µM,48.1% (inactive)
same,growth inhibition,[7]; at 1.2 µM,-1% (inactive)
same,growth inhibition,[7]; at 3.7 µM,1% (inactive)
same,growth inhibition,[7]; at 11.0 µM,6% (inactive)
same,growth inhibition,[7]; at 33.0 µM,22% (inactive)
same,growth inhibition,[7]; at 100.0 µM,86% (active)
CCCCCCCCCCCC[N+](C)(C)Cc1ccccc1 (tested in a mixture with another compound),growth inhibition,[8]; [15],79% (active) and 69% (inactive) and 58% (inactive)
same,growth inhibition,[8]; [16],99% (active)
same,growth inhibition,[8]; at 50.0 µM,98% (active) and 99.6% (active) and 97.7% (active)
same,growth inhibition,[9]; [15],79% (active) and 55% (inactive) and 44% (inactive)
same,growth inhibition,[9]; [16],100% (active)
same,growth inhibition,[9]; at 50.0 µM,99.7% (active) and 99.8% (active) and 86.8% (active)
same,growth inhibition,[10]; [15],93% (active) and 95% (active) and 89% (active)
same,growth inhibition,[10]; [16],100% (active) and 99% (active)
same,growth inhibition,[10]; at 50.0 µM,99.7% (active) and 99.8% (active) and 99.5% (active)
same,growth inhibition,[11]; [15],66% (inactive) and 58% (inactive) and 61% (inactive)
same,growth inhibition,[11]; [16],99% (active)
same,growth inhibition,[11]; at 50.0 µM,98.5% (active) and 97.3% (active) and 96% (active)
same,growth inhibition,[2]; [15],93% (active) and 76% (active)
same,growth inhibition,[2]; [16],100% (active) and 99% (active)
same,growth inhibition,[2]; at 50.0 µM,99.8% (active) and 99.3% (active) and 98.3% (active)
O=C(CCC(=O)c1ccc(O)cc1)Oc1ccc(O)cc1,growth inhibition,[12]; at 1.2 µM,5% (inactive)
same,growth inhibition,[12]; at 3.7 µM,9% (inactive)
same,growth inhibition,[12]; at 11.0 µM,15% (inactive)
same,growth inhibition,[12]; at 33.0 µM,17% (inactive)
same,growth inhibition,[12]; at 100.0 µM,24% (inactive)
same,growth inhibition,[13]; at 1.2 µM,1% (inactive)
same,growth inhibition,[13]; at 3.7 µM,-1% (inactive)
same,growth inhibition,[13]; at 11.0 µM,2% (inactive)
same,growth inhibition,[13]; at 33.0 µM,2% (inactive)
same,growth inhibition,[13]; at 100.0 µM,3% (inactive)
same,growth inhibition,[8]; at 1.2 µM,2% (inactive)
same,growth inhibition,[8]; at 3.7 µM,4% (inactive)
same,growth inhibition,[8]; [15],-13% (inactive)
same,growth inhibition,[8]; at 11.0 µM,2% (inactive)
same,growth inhibition,[8]; at 33.0 µM,6% (inactive)
same,growth inhibition,[8]; [16],16% (inactive)
same,growth inhibition,[8]; at 50.0 µM,-2.75% (inactive)
same,growth inhibition,[8]; at 100.0 µM,11% (inactive)
same,growth inhibition,[9]; at 1.2 µM,-1% (inactive)
same,growth inhibition,[9]; at 3.7 µM,3% (inactive)
same,growth inhibition,[9]; [15],-2% (inactive)
same,growth inhibition,[9]; at 11.0 µM,3% (inactive)
same,growth inhibition,[9]; at 33.0 µM,7% (inactive)
same,growth inhibition,[9]; [16],-11% (inactive)
same,growth inhibition,[9]; at 50.0 µM,-22.5% (inactive)
same,growth inhibition,[9]; at 100.0 µM,5% (inactive)
same,growth inhibition,[14]; at 1.2 µM,-1% (inactive)
same,growth inhibition,[14]; at 3.7 µM,-1% (inactive)
same,growth inhibition,[14]; at 11.0 µM,-1% (inactive)
same,growth inhibition,[14]; at 33.0 µM,1% (inactive)
same,growth inhibition,[14]; at 100.0 µM,5% (inactive)
same,growth inhibition,[10]; [15],-8% (inactive)
same,growth inhibition,[10]; [16],10% (inactive)
same,growth inhibition,[10]; at 50.0 µM,2.2% (inactive)
same,growth inhibition,[1]; at 1.2 µM,3% (inactive)
same,growth inhibition,[1]; at 3.7 µM,-11% (inactive)
same,growth inhibition,[1]; at 11.0 µM,5% (inactive)
same,growth inhibition,[1]; at 33.0 µM,3% (inactive)
same,growth inhibition,[1]; at 100.0 µM,6% (inactive)
same,growth inhibition,[11]; [15],-9% (inactive)
same,growth inhibition,[11]; [16],40% (inactive)
same,growth inhibition,[11]; at 50.0 µM,8.3% (inactive)
same,growth inhibition,[2]; at 1.2 µM,12% (inactive)
same,growth inhibition,[2]; at 3.7 µM,21% (inactive)
same,growth inhibition,[2]; [15],18% (inactive)
same,growth inhibition,[2]; at 11.0 µM,33% (inactive)
same,growth inhibition,[2]; at 33.0 µM,40% (inactive)
same,growth inhibition,[2]; [16],67% (inactive)
same,growth inhibition,[2]; at 50.0 µM,29.1% (inactive)
same,growth inhibition,[2]; at 100.0 µM,47% (inactive)
same,growth inhibition,[3]; at 1.2 µM,-1% (inactive)
same,growth inhibition,[3]; at 3.7 µM,-1% (inactive)
same,growth inhibition,[3]; at 11.0 µM,-2% (inactive)
same,growth inhibition,[3]; at 33.0 µM,1% (inactive)
same,growth inhibition,[3]; at 100.0 µM,-1% (inactive)
same,growth inhibition,[4]; at 1.2 µM,3% (inactive)
same,growth inhibition,[4]; at 3.7 µM,0% (inactive)
same,growth inhibition,[4]; at 11.0 µM,2% (inactive)
same,growth inhibition,[4]; at 33.0 µM,1% (inactive)
same,growth inhibition,[4]; at 100.0 µM,4% (inactive)
same,growth inhibition,[5]; at 1.2 µM,1% (inactive)
same,growth inhibition,[5]; at 3.7 µM,1% (inactive)
same,growth inhibition,[5]; at 11.0 µM,1% (inactive)
same,growth inhibition,[5]; at 33.0 µM,4% (inactive)
same,growth inhibition,[5]; at 100.0 µM,6% (inactive)
same,growth inhibition,[6]; [15],-18% (inactive)
same,growth inhibition,[6]; [16],25% (inactive)
same,growth inhibition,[6]; at 50.0 µM,1.35% (inactive)
same,growth inhibition,[7]; at 1.2 µM,1% (inactive)
same,growth inhibition,[7]; at 3.7 µM,-3% (inactive)
same,growth inhibition,[7]; at 11.0 µM,-4% (inactive)
same,growth inhibition,[7]; at 33.0 µM,-4% (inactive)
same,growth inhibition,[7]; at 100.0 µM,-4% (inactive)
